Bioassay records from PubChem BioAssay.
Nox1 inhibitor – human Nox1 inhibition | Q9Y5S8 | HT29 cells, luminol chemiluminescence ROS | inhibition, % at 6.7 µM | hit rate 0.81% among 16,000 | AID 1792
PME-1 Maybr inh – PME-1 (human) inhibition, Maybridge primary screen | recombinant PME-1, FP-Rh probe fluorescence polarization | AID 2291 | hit rate 0.5% among 16,000 | inhibition, % at 9 µM; in the data active = inhibition above about 30%
Target sequence (Q9Y570 whole entry, looked up): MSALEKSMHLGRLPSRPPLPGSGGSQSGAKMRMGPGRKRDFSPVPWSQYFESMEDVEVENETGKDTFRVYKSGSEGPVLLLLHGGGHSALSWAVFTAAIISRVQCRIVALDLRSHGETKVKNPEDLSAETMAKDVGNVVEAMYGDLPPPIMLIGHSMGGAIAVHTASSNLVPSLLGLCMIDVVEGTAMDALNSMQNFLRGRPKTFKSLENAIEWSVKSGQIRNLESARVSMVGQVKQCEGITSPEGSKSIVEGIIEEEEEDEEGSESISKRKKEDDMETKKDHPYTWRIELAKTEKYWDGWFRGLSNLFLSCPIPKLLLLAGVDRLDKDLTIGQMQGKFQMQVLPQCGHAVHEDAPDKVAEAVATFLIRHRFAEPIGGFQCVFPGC
luminol inh ctr – quenches luminol chemiluminescence in Nox1 counter-screen; HRP/luminol/H2O2 chemiluminescence counterscreen; inhibition, % at 6.7 µM; hit rate 0.4% among 16,000; AID 1823; also: reference of the scale not given here
OPRK1 antag MB – OPRK1 (human) antagonism, Maybridge screen. P41145. OPRK1 cells, antagonist mode, fluorescence readout. inhibition, % at 9 µM. hit rate 0.4% among 16,000. AID 652031; in the data active = inhibition above about 50%
Numbers without * were called inactive. Compounds with a hit are over-represented: about 2% of the library has one in this group of screens. Rule as the data show it, unless noted: active = inhibition above about 75%; inactive = the rest.

SMILES	Nox1 inhibitor	PME-1 Maybr inh	luminol inh ctr	OPRK1 antag MB
c1ccc2c3c([nH]c2c1)CCCCCC3	-61.3	0.1	0.8	13.6
S=C(NCc1ccncc1)NCc1ccco1	-6.1	-1.9	4.7	20.3
COc1ccc(-n2ncc(C(=O)N3CCN(c4ccccn4)CC3)c2C)cc1	-5.0	3.8	-0.2	-4.6
Nc1nc(NCc2ccc(-c3cccs3)s2)n[nH]1	56.6	2.2	0.6	0.5
Cc1ccc(OC(=O)c2sc3ccccc3c2Cl)c([N+](=O)[O-])n1	-15.2	3.7	-4.3	-12.6
Cc1ccc(OS(=O)(=O)c2c(Cl)sc(Cl)c2Br)c([N+](=O)[O-])n1	11.7	40.2*	-3.5	11.3
Nc1ccc(Nc2ccc(N)cc2S(=O)(=O)O)cc1	26.1	44.3*	12.6	-0.4
O=C(NNC(=O)C(F)(F)F)c1ccc[nH]1	-39.8	0.7	3.1	52.2*
S=C1NCN(CCN2CCCC2)CN1	-9.2	0.1	-2.0	-0.4
O=C(NNC(=O)c1ccc[nH]1)c1cccc(C(F)(F)F)c1	-19.8	-0.3	0.3	-5.3
O=c1onc(-c2ccccc2)n1-c1cccc(C(F)(F)F)c1	-13.7	-3.9	-2.2	-11.6
Nc1nc(NCc2ccccn2)n[nH]1	89.9*	0.2	1.9	11.8
O=[N+]([O-])c1ccc(C2=NN(c3ccccc3)C(c3ccco3)C2)cc1 (stereo unspecified)	-25.1	0.5	11.1	86.6*
O=C(N/C(=C\c1ccc(-c2ccc([N+](=O)[O-])cc2)o1)c1nc2ccccc2[nH]1)c1ccccc1	-34.0	-10.3	13.8	112.8*
O=S(=O)(NCc1cc(C(F)(F)F)cc(C(F)(F)F)c1)c1ccc(F)cc1F	-37.1	1.8	0.1	-16.3
Cc1nc(-c2ccncc2)ncc1-c1nsc(Nc2ccccc2)n1	-3.7	-0.7	1.1	0.3
Cc1noc(/C=C/c2ccco2)c1[N+](=O)[O-]	-31.6	4.8	0.7	16.8
COc1cc(NC(=O)Nc2ccc(Cl)cc2)c(-n2c(C)ccc2C)cc1OC	-2.8	73.8*	3.8	13.1
O=[N+]([O-])c1ccc(N/N=C/c2ccc(-c3cccs3)s2)nc1	-14.3	-124.3	14.6	79.1*
CSc1ccc(/C=C/c2onc(C)c2[N+](=O)[O-])s1	-61.7	63.6*	10.6	106.0*
FC(F)(F)c1cccc(CSc2n[nH]c(=S)s2)c1	15.2	6.6	99.0*	6.2
CNC(=S)NNC(=O)c1c(C)nc2cc(C)ccn12	96.6*	5.1	24.4	10.8
COC(=O)C(Cc1ccc(Cl)cc1Cl)S(=O)(=O)c1ccc(Cl)cc1 (stereo unspecified)	-112.7	7.1	-0.5	-16.0
C=C(C(=O)O)C(CC(=O)O)C(=O)O (stereo unspecified)	-13.0	11.2	4.4	-3.2
CC(=O)Nc1ccc(NC(=O)Nc2ccccc2)cc1	3.1	3.8	-6.7	0.5
SMILES	Nox1 inhibitor	PME-1 Maybr inh	luminol inh ctr	OPRK1 antag MB
CC(C)(C)OC(=O)N1CCN(C(=O)Nc2ccc(C(F)(F)F)cc2)CC1	-14.7	0.1	1.7	2.2
CN(C)CCCNc1sc(-c2ccccn2)c([N+](=O)[O-])c1[N+](=O)[O-]	-9.4	64.8*	6.6	13.2
Cn1ncc(C(=O)NC(=O)Nc2ccc(F)cc2)c1[N+](=O)[O-]	77.7*	-1.7	-5.8	33.2
O=C(c1cc(C(F)(F)F)cc(C(F)(F)F)c1)N1CCC(O)(c2ccc(Cl)cc2)CC1	6.7	2.1	-1.9	-16.8
O=[N+]([O-])c1ccc(-c2ccc(/C=N/Nc3ccccc3)o2)cc1	24.8	1.6	7.5	81.4*
CN(C)/C=C(\C#N)C(=O)NCc1ccc(F)cc1F	3.2	2.5	-3.5	4.8
O=[N+]([O-])c1cccc(C2Oc3ccccc3C3CC(c4ccccc4)=NN32)c1 (stereo unspecified)	0.0	-2.5	3.4	1.5
Nc1nc(NCc2cccnc2)n[nH]1	76.9*	5.4	-6.1	22.1
Cc1cc(NNC(=O)c2ccccc2Cl)nc2c1c(C)nn2C	78.3*	7.4	31.1	-0.8
COC(=O)c1sccc1NC(=O)CC1C(=O)NCCN1C(=O)c1ccccc1 (stereo unspecified)	-38.9	46.5*	-0.3	3.7
CCOC(=O)CSC(=NCc1ccccc1)NNC(=O)c1c(C)nc2cc(C)ccn12	-17.5	3.0	-8.1	6.7
CCOC(=O)C1CCN(Cc2cccc(NC(=O)c3cccs3)c2)CC1	-2.4	-3.6	-1.8	50.2*
CN(C)c1ccc(/C=C/c2cc[n+](Cc3ccc(F)cc3)cc2)cc1	-17.3	3.7	-0.9	1.6
Cc1cccc(NNC(=O)C2CCC2)c1	28.4	-2.4	101.0*	13.6
FC(F)(F)c1cc(-c2ccc(-n3cccc3)cc2)n[nH]1	-39.1	-6.8	1.1	-2.6
Cn1ncc(C(=O)N=S(C)(=O)c2ccc(Cl)cc2)c1[N+](=O)[O-] (stereo unspecified)	-44.6	2.6	0.1	-19.5
CN1CCN(c2ccc(NC(=O)Nc3ccc(C(F)(F)F)cc3)cc2)CC1	-44.1	36.1*	-0.2	4.2
N#CC1=C(N)C(C#N)(C#N)C2(CCCC2)C2CCC=C12 (stereo unspecified)	-13.9	9.6	9.4	6.4
CN(C)c1cc(NC(=O)Nc2ccccc2)c2ccccc2n1	-60.2	-3.4	-0.7	56.7*
Nc1nc(Nc2ccccc2)n[nH]1	77.5*	-2.0	13.0	-0.3
c1ccc2c(c1)NC(c1ccc3c(c1)OCO3)O2 (stereo unspecified)	79.7*	-4.3	7.9	3.5
Clc1ccc2c(Nc3ccc4c(c3)OCO4)ccnc2c1	-35.9	2.7	7.8	51.4*
COC(=O)c1sccc1NC(=S)NCCN1CCNC1=O	19.7	4.6	98.9*	-5.4
COC(=O)c1ccc(S(=O)(=O)Oc2ccccc2N2CCOCC2)o1	16.8	3.0	-5.2	22.1
Cc1cccc(Cl)c1NNC(=O)Nc1c([N+](=O)[O-])c(C)nn1C	-36.8	2.9	6.2	1.6
CCC(CO)NC(=S)Nc1ccsc1C(=O)OC (stereo unspecified)	-0.9	1.9	4.6	-8.0
O=C(c1ccco1)N1CCN(CCN2CCOCC2)CC1	2.1	-0.3	-2.3	4.0
S=c1[nH]c(=S)c2ccccc2[nH]1	-68.4	1.0	77.1*	0.5
